# Data published in PubChem BioAssay (Tox21).
# Values without a mark were called inactive. Records with an inconclusive call do not appear. Where a call stands in place of a potency, no number is given. Activity calls are given as the source filed them. Unless noted, the call rests on the fitted dose curve; in most records, active means well fitted curve in the direction sought with a large enough effect in the repeat runs; inconclusive means weak or mixed curves; inactive means no such curve, though single readings can be large; an effect the other way counts as inactive or inconclusive.
# Key:
# [1] = qHTS assay to identify small molecule agonists of the TGF-beta/Smad signaling pathway (AID 1346859; active means well fitted activation curve with a large enough effect in the signal ratio in the repeat runs, not every such curve was filed as active; the % refers to the signal ratio; further: series mostly up to about 77 µM)
# In short: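 Beta-lactamase reporter activity downstream of Smad binding elements was measured in stably transfected HEK 293T cells; compounds were incubated for 5 hr, substrate for 2 hr at room temperature.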
# [2] = molecular target: Thyrotropin-releasing hormone receptor (Homo sapiens) (UniProt P34981); experiment: qHTS assay to identify small molecule antagonists of the thyrotropin-releasing hormone receptor (TRHR) signaling pathway (AID 1346877; active means well fitted inhibition curve with a large enough effect in the repeat runs, not every such curve was filed as active; further: series mostly up to about 51 µM)
# In short: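 HEK293/TRHR cells, 18 h, 37 °C; Ca2+ dye 2 h; cpd 5 min RT; TRH 1 nM final; fluorescence read 3 min, 1 s intervals; 15 concs, triplicate.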
# [3] = molecular target: Thyrotropin-releasing hormone receptor (Homo sapiens) (UniProt P34981); experiment: qHTS assay to identify small molecule agonists of the thyrotropin-releasing hormone receptor (TRHR) signaling pathway (AID 1346891; calls by dose curve;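 further: HEK293 cells expressing TRHR with calcium dye readout; series mostly up to about 58 µM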)
# In short: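 Overnight-plated (18 h, 37 °C, 5% CO2) TRHR-Hek293 cells; 2 h calcium dye at 37 °C; compound in DMSO; 3-min kinetic fluorescence read.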
# [4] = Human pregnane X receptor (PXR) small molecule agonists, qHTS cell viability counter screen (AID 1346977); further: nearly all actives have a fitted effect of over 50% in size
# In short: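 After a 5hr pre-incubation, PXR-Luc HepG2 cells received compounds plus positive control in DMSO and were kept 24hr at 37C. Cell viability was quantified by fluorescence from CellTiter-Fluor added for the final hour.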
# [5] = Caspase-3/7 induction in HepG2 cells by small molecules, qHTS assay (AID 1346978); further: nearly all actives have a fitted effect of over 15% in size
# In short: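 Caspase-3/7 induction was measured by Caspase-Glo 3/7 luminescence (30 min, room temperature) after a 17 hr compound exposure of wild-type HepG2 cells seeded at 2,000 per well and pre-incubated 5 hr.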
# [6] = Caspase-3/7 induction in CHO-K1 cells by small molecules, qHTS cell viability counter screen (AID 1346979); further: nearly all actives have a fitted effect of over 35% in size
# In short: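 Multiplexed with Caspase-Glo 3/7 in CHO-K1 cells, this counter screen added CellTiter-Fluor after 16hr of compound exposure and recorded fluorescence 1hr later.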
# [7] = Caspase-3/7 induction in CHO-K1 cells by small molecules, qHTS assay (AID 1346980); further: nearly all actives have a fitted effect of over 15% in size
# In short: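 Luminescent Caspase-Glo 3/7 read (30min, room temperature) quantified apoptosis induction. Cells were wild-type CHO-K1, treated with compound for 17hr at 37 C and 5% CO2.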
# [8] = Caspase-3/7 induction in HepG2 cells by small molecules, qHTS cell viability counter screen (AID 1346981); further: series mostly up to about 92 µM; nearly all actives have a fitted effect of over 30% in size
# In short: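 Fluorescence read-out of live-cell protease activity (CellTiter-Fluor) after 1 hr with reagent. This was measured in the same wells as the caspase-3/7 luminescence, on HepG2 cells exposed to DMSO-dissolved compounds for 16 hr at 37 C.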
# [9] = molecular target: Nuclear receptor subfamily 1 group I member 2 (Homo sapiens) (UniProt O75469); experiment: Human pregnane X receptor (PXR) small molecule agonists, qHTS assay (AID 1346982); further: nearly all actives have a fitted effect of over 35% in size; further: potency means the concentration at half of the fitted maximal effect
# In short: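 HepG2 PXR-Luc reporter line, 5% charcoal-stripped FBS; 5 hr pre-incubation, compound (DMSO) 24 hr at 37 C/5% CO2; ONE-Glo 30 min RT; luminescence read-out.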
# [10] = molecular target: Nuclear receptor subfamily 1 group I member 2 (Rattus norvegicus) (UniProt Q9R1A7); experiment: Rat pregnane X receptor (rPXR) activation by small molecules, qHTS assay (AID 1346983); settings: rPXR luciferase reporter cells, One-Glo luminescence, 24 h; max activation: active compounds read high; further: nearly all actives have a fitted effect of over 20% in size; further: potency means the concentration at half of the fitted maximal effect
# In short: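 Luminescent readout (One-Glo luciferase, 30 min room temperature) followed 24 hr compound treatment at 37 C of rPXR cells plated 2,000 per well and preincubated 5hr; qHTS format with compounds delivered in DMSO.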
# Sequence of Thyrotropin-releasing hormone receptor (Homo sapiens) (P34981 whole entry, looked up): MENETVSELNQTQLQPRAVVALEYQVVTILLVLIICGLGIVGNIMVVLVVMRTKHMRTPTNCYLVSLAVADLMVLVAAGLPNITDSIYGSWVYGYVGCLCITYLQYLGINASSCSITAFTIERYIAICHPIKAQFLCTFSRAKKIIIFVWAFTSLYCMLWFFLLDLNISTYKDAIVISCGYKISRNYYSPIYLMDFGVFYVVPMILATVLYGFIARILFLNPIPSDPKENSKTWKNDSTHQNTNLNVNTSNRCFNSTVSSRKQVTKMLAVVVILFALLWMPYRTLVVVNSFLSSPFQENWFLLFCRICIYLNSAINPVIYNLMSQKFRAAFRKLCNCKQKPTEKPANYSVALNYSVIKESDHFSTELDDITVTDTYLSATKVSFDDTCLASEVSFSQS
# Sequence of Nuclear receptor subfamily 1 group I member 2 (Homo sapiens) (O75469 whole entry, looked up): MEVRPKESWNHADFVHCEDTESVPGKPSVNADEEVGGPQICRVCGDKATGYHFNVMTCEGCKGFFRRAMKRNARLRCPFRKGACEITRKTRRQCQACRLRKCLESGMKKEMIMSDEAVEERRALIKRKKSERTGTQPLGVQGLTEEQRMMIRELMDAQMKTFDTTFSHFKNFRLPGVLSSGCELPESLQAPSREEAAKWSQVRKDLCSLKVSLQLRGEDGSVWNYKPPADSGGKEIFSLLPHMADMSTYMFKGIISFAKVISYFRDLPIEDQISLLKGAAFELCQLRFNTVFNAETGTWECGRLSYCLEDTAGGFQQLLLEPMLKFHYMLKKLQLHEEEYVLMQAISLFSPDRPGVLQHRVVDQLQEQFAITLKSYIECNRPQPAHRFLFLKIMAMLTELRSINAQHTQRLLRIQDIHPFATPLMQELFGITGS
# Sequence of Nuclear receptor subfamily 1 group I member 2 (Rattus norvegicus) (Q9R1A7 whole entry, looked up): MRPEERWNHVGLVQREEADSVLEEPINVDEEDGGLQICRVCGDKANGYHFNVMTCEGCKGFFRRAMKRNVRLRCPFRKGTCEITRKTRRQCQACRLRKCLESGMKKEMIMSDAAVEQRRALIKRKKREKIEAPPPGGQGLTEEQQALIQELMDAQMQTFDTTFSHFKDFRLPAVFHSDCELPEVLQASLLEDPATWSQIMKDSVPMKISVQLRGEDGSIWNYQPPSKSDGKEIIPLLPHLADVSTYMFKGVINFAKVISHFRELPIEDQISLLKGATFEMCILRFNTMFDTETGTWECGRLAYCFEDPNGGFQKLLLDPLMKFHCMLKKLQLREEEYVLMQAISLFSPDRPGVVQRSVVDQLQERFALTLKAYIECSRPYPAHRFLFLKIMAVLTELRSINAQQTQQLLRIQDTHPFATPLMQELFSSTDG
smiles,measurement,setting,value
C/C=C(\C)C(=O)OCC/C=C\CC,outcome,[1],inactive
same,outcome,[2],inactive
same,outcome,[3],inactive
same,Potency,[4],inactive
same,outcome,[5],inactive
same,Potency,[6],inactive
same,outcome,[7],inactive
same,Potency,[8],inactive
same,Potency,[9],inactive
CC(C)COC(=O)COc1ccc(Cl)cc1Cl,outcome,[1],inactive
same,outcome,[2],inactive
same,outcome,[3],inactive
same,Potency,[4],inactive
same,outcome,[5],inactive
same,Potency,[6],inactive
same,outcome,[7],inactive
same,Potency,[8],inactive
same,Potency,[9],inactive
FC(F)(F)/C(=N\OCC1OCCO1)c1ccc(Cl)cc1,outcome,[1],inactive
same,outcome,[2],inactive
same,outcome,[3],inactive
same,Potency,[4],inactive
same,outcome,[5],inactive
same,Potency,[6],inactive
same,outcome,[7],inactive
same,Potency,[8],inactive
same,Potency,[9],inactive
C1=C\CC/C=C\CC/1,outcome,[1],inactive
same,outcome,[2],inactive
same,outcome,[3],inactive
same,Potency,[4],inactive
same,outcome,[5],inactive
same,Potency,[6],inactive
same,outcome,[7],inactive
same,Potency,[8],inactive
same,Potency,[9],inactive
CCCCCCCCCCCCC,outcome,[1],inactive
same,outcome,[2],inactive
same,outcome,[3],inactive
same,Potency,[4],inactive
same,outcome,[5],inactive
same,Potency,[6],inactive
same,outcome,[7],inactive
same,Potency,[8],inactive
same,Potency,[9],inactive
CCOC(=O)CCCCCCCCC(=O)OCC,outcome,[1],inactive
same,outcome,[2],inactive
same,outcome,[3],inactive
same,Potency,[4],inactive
same,outcome,[5],inactive
same,Potency,[6],inactive
same,outcome,[7],inactive
same,Potency,[8],inactive
same,Potency,[9],inactive
Cc1ccccc1N1CCN(CCc2nnc3n2CCCC3)CC1,outcome,[1],inactive
same,outcome,[2],inactive
same,outcome,[3],inactive
same,Potency,[4],inactive
same,outcome,[5],inactive
same,Potency,[6],inactive
same,outcome,[7],inactive
same,Potency,[8],inactive
same,Potency,[9],inactive
CCN(Cc1cccc(S(=O)(=O)O)c1)c1ccccc1,outcome,[1],inactive
same,outcome,[2],inactive
same,outcome,[3],inactive
same,Potency,[4],inactive
same,outcome,[5],inactive
same,Potency,[6],inactive
same,outcome,[7],inactive
same,Potency,[8],inactive
same,Potency,[9],inactive
NS(=O)(=O)c1ccccc1OC(F)(F)F,outcome,[1],inactive
same,outcome,[2],inactive
same,outcome,[3],inactive
same,Potency,[4],inactive
same,outcome,[5],inactive
same,Potency,[6],inactive
same,outcome,[7],inactive
same,Potency,[8],inactive
same,Potency,[9],inactive
COc1cc(C=O)ccc1OC(=O)C(C)C,outcome,[1],inactive
same,outcome,[2],inactive
same,outcome,[3],inactive
same,Potency,[4],inactive
same,outcome,[5],inactive
same,Potency,[6],inactive
same,outcome,[7],inactive
same,Potency,[8],inactive
same,Potency,[9],inactive
C=CCOCC(CO)(COCC=C)COCC=C,outcome,[1],inactive
same,outcome,[2],inactive
same,outcome,[3],inactive
same,Potency,[4],inactive
same,outcome,[5],inactive
same,Potency,[6],inactive
same,outcome,[7],inactive
same,Potency,[8],inactive
Nc1cc(C(=O)O)ccc1Cl,outcome,[1],inactive
same,outcome,[2],inactive
same,outcome,[3],inactive
same,Potency,[4],inactive
same,outcome,[5],inactive
same,Potency,[6],inactive
same,outcome,[7],inactive
same,Potency,[8],inactive
same,Potency,[9],inactive
COCCOCCOCCOC,outcome,[1],inactive
same,outcome,[2],inactive
same,outcome,[3],inactive
same,Potency,[4],inactive
same,outcome,[5],inactive
same,Potency,[6],inactive
same,outcome,[7],inactive
same,Potency,[8],inactive
same,Potency,[9],inactive
C[C@H]1O[C@H](O[C@H]2[C@H](O)[C@@H](O)[C@@H](O[C@H]3[C@H](O)[C@@H](O)[C@H](O)O[C@@H]3CO)O[C@@H]2CO)[C@H](O)[C@@H](O)[C@@H]1N[C@H]1C=C(CO)[C@@H](O)[C@H](O)[C@H]1O,outcome,[1],inactive
same,outcome,[2],inactive
same,outcome,[3],inactive
same,Potency,[4],inactive
same,outcome,[5],inactive
same,Potency,[6],inactive
same,outcome,[7],inactive
same,Potency,[8],inactive
same,max activation,[10],-1.07%
Nc1cc(Cl)cc(S(=O)(=O)O)c1O,outcome,[1],inactive
same,outcome,[2],inactive
same,outcome,[3],inactive
same,Potency,[4],inactive
same,outcome,[5],inactive
same,Potency,[6],inactive
same,outcome,[7],inactive
same,Potency,[8],inactive
same,Potency,[9],inactive
C=CCCCCCCCCCCC,activation,[1],-3.71% [at 6.97 µM]
same,"activity, negative = inhibition",[2],4.06% [at 4.65 µM]
same,activation,[3],-0.423% [at 5.23 µM]
same,"activity change, negative = cytotoxicity",[4],-1.17% [at 8.39 µM]
same,caspase activation,[5],-1.35% [at 8.39 µM]
same,"activity change, negative = cytotoxicity",[6],-0.387% [at 8.39 µM]
same,caspase-3/7 activation,[7],0.611% [at 8.39 µM]
same,"activity change, negative = cytotoxicity",[8],0.644% [at 8.39 µM]
same,activation,[9],-8.11% [at 8.39 µM]
CCCOC(=O)CCCCC(=O)OCCC,outcome,[1],inactive
same,outcome,[2],inactive
same,outcome,[3],inactive
same,Potency,[4],inactive
same,outcome,[5],inactive
same,Potency,[6],inactive
same,outcome,[7],inactive
same,Potency,[8],inactive
same,Potency,[9],inactive
C[C@@H]1C[C@H]2[C@@H]3C[C@H](F)C4=CC(=O)C=C[C@]4(C)[C@@]3(F)[C@@H](O)C[C@]2(C)[C@@]1(O)C(=O)CO,outcome,[1],inactive
same,outcome,[2],inactive
same,outcome,[3],inactive
same,Potency,[4],inactive
same,outcome,[5],inactive
same,Potency,[6],inactive
same,outcome,[7],inactive
same,Potency,[8],inactive
same,Potency,[10],1.41 µM (active)
O=C1c2ccccc2-c2ccccc21,outcome,[1],inactive
same,outcome,[2],inactive
same,outcome,[3],inactive
same,Potency,[4],inactive
same,outcome,[5],inactive
same,Potency,[6],inactive
same,outcome,[7],inactive
same,Potency,[8],inactive
same,Potency,[9],inactive
Nc1ccc(/C=C/c2ccc(N)cc2S(=O)(=O)O)c(S(=O)(=O)O)c1,activation,[1],1.21% [at 0.29 µM]
same,"activity, negative = inhibition",[2],-5.44% [at 0.194 µM]
same,activation,[3],0.0703% [at 0.218 µM]
same,"activity change, negative = cytotoxicity",[4],11% [at 0.349 µM]
same,caspase activation,[5],0.454% [at 0.349 µM]
same,"activity change, negative = cytotoxicity",[6],8.5% [at 0.349 µM]
same,caspase-3/7 activation,[7],-0.823% [at 0.349 µM]
same,"activity change, negative = cytotoxicity",[8],1.29% [at 0.349 µM]
same,activation,[9],-2.19% [at 0.349 µM]
same,max activation,[10],-1.81%
C=CCOc1c(Br)cc(Br)cc1Br,outcome,[1],inactive
same,outcome,[2],inactive
same,outcome,[3],inactive
same,Potency,[4],inactive
same,outcome,[5],inactive
same,Potency,[6],inactive
same,outcome,[7],inactive
same,Potency,[8],inactive
same,Potency,[9],inactive
O=C(c1ccc2c(c1)C(=O)OC2=O)c1ccc2c(c1)C(=O)OC2=O,outcome,[1],inactive
same,outcome,[2],inactive
same,outcome,[3],inactive
same,Potency,[4],inactive
same,outcome,[5],inactive
same,Potency,[6],inactive
same,outcome,[7],inactive
same,Potency,[8],inactive
same,Potency,[9],inactive
C=CCOCC(O)CCl (stereo unspecified),outcome,[1],inactive
same,outcome,[2],inactive
same,outcome,[3],inactive
same,Potency,[4],inactive
same,outcome,[5],inactive
same,Potency,[6],inactive
same,outcome,[7],inactive
same,Potency,[8],inactive
same,Potency,[9],inactive
CC1=CC[C@H](CC=O)C1(C)C,outcome,[1],inactive
same,outcome,[2],inactive
same,outcome,[3],inactive
same,Potency,[4],inactive
same,outcome,[5],inactive
same,Potency,[6],inactive
same,outcome,[7],inactive
same,Potency,[8],inactive
same,Potency,[9],48.6 µM (active)
